Inconclusive results are not listed. Active and inactive are the calls of the source. Unless noted, calls come from the whole dose curve; as a rule, active = well fitted curve in the direction sought with a large enough effect; inconclusive = small, poorly fitted or top-dose-only effect, or another doubt; inactive = no such curve, though single readings can be large; an effect the other way counts as inactive or inconclusive.

Assay [1] is described as follows: Validation of Assay for Modulators of Lamin A Splicing (AID 1459; active = well fitted curve in the direction sought with a large enough effect in the signal ratio; the % refers to the signal ratio;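 note: cells exposed to compound for two days before reading; 0% is about no effect; ratio rise marks activators and ratio drop marks inhibitors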). The procedure, abridged:
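S3 HeLa cells stably expressing a lamin A-EGFP splicing minigene and DsRed2 were seeded at 600 cells/well in Opti-MEM with 2% FBS, pin-dosed, and incubated 48 hrs at 37 °C, 5% CO2. Laser-scanning cytometry (488 nm) gave GFP/RFP total intensity ratio.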

Assay [2] is described as follows: qHTS Assay for Lipid Storage Modulators (AID 1519; calls by dose curve; for activity change, negative = inhibition: % is set by controls: 0 for no effect and ±100 for the full control effect). The conditions noted are these: Drosophila S3 cells, BODIPY lipid droplet/cell ratio, laser cytometry, cells loaded with oleic acid. The procedure, abridged:
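Cells seeded at 5,000 per well were treated with compounds over a concentration series and loaded with oleic acid (400 uM, as added). Lipid droplet fluorescence (488 nm excitation, 500-530 nm channel) was read by laser-scanning cytometry and normalized to 20 uM Triacsin C.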

Assay [3] addresses DNA repair nuclease/redox regulator APEX1 (Homo sapiens) (UniProt P27695). Description: qHTS Validation Assay for Inhibitors of the Human Apurinic/apyrimidinic Endonuclease 1 (APE1) (AID 1705;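 note: TAMRA fluorescence gain over two minutes as APE1 cuts a quenched THF abasic duplex; % is set by controls: 0 for no effect and ±100 for the full control effect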). The procedure, abridged:
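Human APE1 was preincubated with compound for 15 min at room temperature, then 50 nM (final) THF-abasic double-stranded DNA substrate bearing 5'-TAMRA and 3'-BHQ-2 was added. Incision-driven fluorescence rise (ex 525/em 598 nm) was read kinetically.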

Assay [4] can be described thus: Counterscreen for APE1 Inhibitors: Fluorescent Dye Displacement Validation Assay (AID 1707).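 Note: plate controls were ThO with dsDNA and no compound for no effect and ThO without dsDNA for full effect.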 The procedure, abridged: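 Thiazole Orange displacement from dsDNA: 250 nM ThO with 50 nM TAMRA-labelled abasic-site (tetrahydrofuran) duplex in 50 mM Tris-HCl pH7.5, 50mM NaCl, 2 mM MgCl2, 0.01% Tween-20. Loss of endpoint fluorescence (ex 480 nm, em 540 nm) flags DNA binders.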
A general note: Counterscreens check selectivity or assay interference.

The target of assay [5] is Endonuclease 4 (Escherichia coli (strain K12)) (UniProt P0A6C1). Description: Counterscreen for APE1 Inhibitors: qHTS Validation Assay for Inhibitors of Endonuclease IV (AID 1708). Note: % is set by controls: 0 for no effect and ±100 for the full control effect. The procedure, abridged: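 Enzymatic AP-site incision assay using a double-stranded THF substrate labelled with TAMRA and BHQ-2; released fluorescence signals activity. Enzyme 2 nM, substrate 50 nM, 15 min compound preincubation.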

The nature of assay [6]: qHTS for differential inhibitors of proliferation of Plasmodium falciparum line GB4 (AID 1816).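 Note: parasite growth measured after 72 h incubation; 0% = vehicle DMSO and -100% = reference inhibitor.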 Particulars: Potency: Plasmodium falciparum GB4 proliferation inhibition. On the technique in general: qHTS replaces the single test concentration by a dilution series.
The nature of assay [7]: qHTS for differential inhibitors of proliferation of Plasmodium falciparum line 3D7 (AID 1876).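 Note: parasite growth measured after three days of culture; 0% = vehicle wells and -100% = reference inhibitor wells.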
A short description of assay [8]: qHTS for differential inhibitors of proliferation of Plasmodium falciparum line D10 (AID 1877).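 Note: parasites grown with compound for 72 h before DNA staining; plate controls were vehicle wells for no effect and reference inhibitor wells for full effect.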
Assay [9] in a line: qHTS for differential inhibitors of proliferation of Plasmodium falciparum line Dd2 (AID 1882).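 Note: compound exposure of 72 h on infected erythrocytes; plate controls were DMSO vehicle for no effect and 0.29 µM artemisinin for full effect; nearly all actives have a fitted effect of over 65% in size.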 The conditions noted are these: Potency: Plasmodium falciparum Dd2 proliferation inhibition. The procedure, abridged:
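SYBR Green I DNA fluorescence read-out, ex 485/em 535 nm. Signals were normalized to 0.29 uM artemisinin and DMSO wells, then corrected using vehicle-only plates flanking each stack. Parasite growth ran 72 h in erythrocytes before lysis.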

Assay [10] can be described thus: qHTS for differential inhibitors of proliferation of Plasmodium falciparum line HB3 (AID 1886).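 Note: parasites grown with compound for 72 h before SYBR Green readout; plate controls were vehicle for no effect and reference inhibitor for full effect.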 The conditions noted are these: Potency: Plasmodium falciparum HB3 proliferation inhibition.
Assay [11] is described as follows: qHTS Assay for Modulators of Human Peripheral Myelin Protein 22 (PMP22) Expression/Activity (AID 1967; active = well fitted curve in the direction sought with a large enough effect in the signal ratio; the % refers to the signal ratio;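 note: 0% = untreated cells and 100% end not stated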). The procedure, abridged: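 MSC80 mouse Schwann cells stably carrying Pmp22 promoter–green click beetle luciferase plus EF-alpha–red luciferase control were dosed for 24h at 37 °C. Dual-colour luminescence was filter-overlap corrected; %Activity came from green/red ratio versus untreated cells.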

The target of assay [12] is Ferritin light chain (Equus caballus) (UniProt P02791). Description: qHTS Validation Assay for Identification of Novel General Anesthetics (AID 2323). Note: % is set by controls: 0 for no effect and ±100 for the full control effect. The procedure, abridged:
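Competitive displacement of profluorescent 1-aminoanthracene (1-AMA, 50% saturated solution in PBS) from 10 uM horse-spleen apoferritin. Compounds incubated 10 min at room temperature; fluorescence read at 380 nm excitation/535 nm emission, normalized to free 1-AMA and complex, fitted with four-parameter Hill equation.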

In assay [13] the target is ATP-dependent DNA helicase Q1 (Homo sapiens) (UniProt P46063). In words: qHTS Validation Assay for Inhibitors of RecQ-Like Dna Helicase 1 (RECQ1) (AID 2353).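 Note: plate controls were DMSO vehicle for no effect and enzyme-free control for full effect.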 The procedure, abridged: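 50 nM RECQ1T1 preincubated 15 min with compound in Tris pH 8.0 buffer with MgCl2, DTT, Tween-20 and 2.5 ug/ml poly(dI-dC); started with 200 nM TAMRA/BHQ-2 forked duplex and 2 mM ATP. Unwinding read as fluorescence (525/598 nm), two reads 2 h apart.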
ATP-dependent DNA helicase Q1 (Homo sapiens), sequence (P46063 whole entry, looked up): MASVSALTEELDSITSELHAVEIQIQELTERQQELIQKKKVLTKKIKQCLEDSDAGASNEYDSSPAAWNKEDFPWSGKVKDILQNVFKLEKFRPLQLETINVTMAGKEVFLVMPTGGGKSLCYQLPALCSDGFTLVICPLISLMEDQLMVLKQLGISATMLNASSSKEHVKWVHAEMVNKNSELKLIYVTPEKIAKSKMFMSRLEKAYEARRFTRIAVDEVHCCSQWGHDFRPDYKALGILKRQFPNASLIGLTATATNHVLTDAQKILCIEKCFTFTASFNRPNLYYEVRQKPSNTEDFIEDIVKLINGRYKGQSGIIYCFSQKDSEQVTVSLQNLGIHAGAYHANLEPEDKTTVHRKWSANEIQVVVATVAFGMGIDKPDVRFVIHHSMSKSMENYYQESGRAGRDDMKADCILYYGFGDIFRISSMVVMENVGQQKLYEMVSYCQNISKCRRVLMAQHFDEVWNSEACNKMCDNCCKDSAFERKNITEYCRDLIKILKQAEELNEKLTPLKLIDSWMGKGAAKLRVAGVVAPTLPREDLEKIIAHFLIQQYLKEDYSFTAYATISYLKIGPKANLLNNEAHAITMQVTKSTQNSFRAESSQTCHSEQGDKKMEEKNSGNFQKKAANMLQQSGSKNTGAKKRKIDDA

The target of assay [14] is RecQ-like DNA helicase BLM (Homo sapiens) (UniProt P54132). In words: qHTS Validation Assay for Inhibitors of Bloom's syndrome helicase (BLM) (AID 2364).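 Note: plate controls were DMSO vehicle for no effect and enzyme-free control for full effect.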 The procedure, abridged: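 Forked 20-bp duplex substrate (200 nM, TAMRA/BHQ-2) plus 2 mM ATP added after 15 min compound preincubation with 50 nM enzyme, pH 8.0, poly(dI-dC) 2.5 ug/ml. Strand separation followed by fluorescence (525/598 nm) over 2 h, normalized to enzyme-free and DMSO controls.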
RecQ-like DNA helicase BLM (Homo sapiens), sequence (P54132 whole entry, looked up): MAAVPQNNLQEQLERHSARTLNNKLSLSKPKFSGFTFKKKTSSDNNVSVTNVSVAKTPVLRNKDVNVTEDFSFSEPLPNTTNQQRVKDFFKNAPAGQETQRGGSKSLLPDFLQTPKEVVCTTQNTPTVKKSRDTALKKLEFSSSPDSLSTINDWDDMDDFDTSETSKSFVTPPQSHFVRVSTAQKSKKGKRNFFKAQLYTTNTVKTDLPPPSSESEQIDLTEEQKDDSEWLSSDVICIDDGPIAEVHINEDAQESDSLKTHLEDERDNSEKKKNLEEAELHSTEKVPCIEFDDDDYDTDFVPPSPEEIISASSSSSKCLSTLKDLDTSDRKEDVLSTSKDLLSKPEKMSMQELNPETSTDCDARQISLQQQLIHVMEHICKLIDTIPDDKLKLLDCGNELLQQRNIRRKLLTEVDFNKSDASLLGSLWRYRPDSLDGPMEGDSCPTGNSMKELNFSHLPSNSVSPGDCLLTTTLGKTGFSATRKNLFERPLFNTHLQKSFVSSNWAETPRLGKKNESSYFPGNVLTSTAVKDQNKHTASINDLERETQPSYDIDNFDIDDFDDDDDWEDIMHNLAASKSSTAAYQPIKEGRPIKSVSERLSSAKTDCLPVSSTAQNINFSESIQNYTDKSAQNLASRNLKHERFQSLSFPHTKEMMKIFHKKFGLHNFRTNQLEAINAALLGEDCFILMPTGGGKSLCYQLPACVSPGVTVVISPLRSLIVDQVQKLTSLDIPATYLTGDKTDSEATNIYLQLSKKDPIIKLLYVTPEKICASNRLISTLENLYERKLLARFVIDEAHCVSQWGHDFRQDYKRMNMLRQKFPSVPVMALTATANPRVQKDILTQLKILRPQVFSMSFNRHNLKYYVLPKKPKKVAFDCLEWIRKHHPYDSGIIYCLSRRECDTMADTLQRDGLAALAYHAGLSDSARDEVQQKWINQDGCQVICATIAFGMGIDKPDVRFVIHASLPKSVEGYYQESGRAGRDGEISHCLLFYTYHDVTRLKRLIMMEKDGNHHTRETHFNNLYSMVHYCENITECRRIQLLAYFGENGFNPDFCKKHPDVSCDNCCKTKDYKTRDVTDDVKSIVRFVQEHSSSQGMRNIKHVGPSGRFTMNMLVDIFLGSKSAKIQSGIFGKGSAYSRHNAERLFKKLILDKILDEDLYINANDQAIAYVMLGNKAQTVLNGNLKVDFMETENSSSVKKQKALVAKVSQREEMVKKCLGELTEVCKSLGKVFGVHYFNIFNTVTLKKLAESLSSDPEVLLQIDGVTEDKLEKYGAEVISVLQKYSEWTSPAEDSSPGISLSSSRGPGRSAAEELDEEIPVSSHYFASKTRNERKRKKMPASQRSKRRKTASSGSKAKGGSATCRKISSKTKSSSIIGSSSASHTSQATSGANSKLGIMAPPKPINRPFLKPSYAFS

A short description of assay [15]: Cytometric Cell-Based qHTS for Inhibitors of the mTORC1 Signaling Pathway in MEF (Tsc2-/-, p53-/-) Cells (AID 2660).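 Note: Tsc2 and p53 null MEFs carrying empty vector with compound for 24 h; percent of cells above a phospho-rpS6 to PI ratio cutoff in each well; plate controls were DMSO for no effect and rapamycin for full effect.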 The procedure, abridged: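 Readout: Alexa-488 phospho-rpS6 (Ser235/236) intensity divided by PI intensity, thresholded against 7.5 nM rapamycin wells and reported as % positive cells. PI cell count served as the viability measure. Compound exposure was 24 hrs at 37 degree Celsius.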

Assay [16] is described as follows: High Content Imaging Cell-Based qHTS for Inhibitors of the mTORC1 Signaling Pathway in MEF (Tsc2-/-, p53-/-) Cells (AID 2666).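 Note: percent of cells scored positive for phospho-rpS6 Ser235/236 immunostaining by imaging.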 The conditions noted are these: at 38.3 µM (top of the series). The procedure, abridged: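 Cells were plated, dosed with compound after 24 hrs, and incubated another 24 hrs at 37 degree Celsius. Fixed cells were immunostained for phospho-rpS6 Ser235/236 and counterstained, and the normalized signal was scored as % active cells against rapamycin and DMSO controls.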

DNA repair nuclease/redox regulator APEX1 (Homo sapiens), sequence (P27695 whole entry, looked up): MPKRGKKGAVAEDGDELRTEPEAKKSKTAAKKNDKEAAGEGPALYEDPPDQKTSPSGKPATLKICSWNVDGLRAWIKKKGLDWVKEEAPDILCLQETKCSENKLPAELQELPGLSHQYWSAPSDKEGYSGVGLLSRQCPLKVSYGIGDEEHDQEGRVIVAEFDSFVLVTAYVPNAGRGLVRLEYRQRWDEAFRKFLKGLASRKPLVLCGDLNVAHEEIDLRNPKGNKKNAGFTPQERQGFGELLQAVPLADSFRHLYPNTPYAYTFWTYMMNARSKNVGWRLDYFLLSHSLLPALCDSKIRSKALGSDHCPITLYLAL
Ferritin light chain (Equus caballus), sequence (P02791 2-175 limits assumed): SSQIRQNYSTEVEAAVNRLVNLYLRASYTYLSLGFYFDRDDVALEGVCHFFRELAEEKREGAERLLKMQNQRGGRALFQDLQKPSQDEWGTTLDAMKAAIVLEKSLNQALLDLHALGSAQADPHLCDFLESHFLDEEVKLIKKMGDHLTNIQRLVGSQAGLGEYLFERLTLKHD

Take `Cc1cccc(/C=C/c2ccccc2)n1`: the molecule was classed as inactive in [1], in assay [11], in assay [12], in assay [15] and in assay [16]. Moreover, the activity change, negative = inhibition in [2] (at 57.5 µM (top of the series)) was 1.78% (inactive). Further, the values for the max response in [2] (measured here: cell count channel max response) and in [2] (measured here: lipid channel max response) were 54.4% and 55.9%, respectively. Further, the Potency result in assay [3], in assay [4], in [5], in assay [6], in assay [7] and in assay [8] was “inactive” each time. The Potency entry in [9], in assay [10], in assay [13] and in assay [14] was “inactive” throughout.

The values are drawn from PubChem BioAssay (NCATS).
